Laboratory results published in PubChem BioAssay (NCI).
Where “and” joins values, the source holds several entries; their conditions need not be identical. Equal values may be shown once. Compounds without any hit were thinned out: in the full panel of roughly 79,000, 15% have a hit. Calls of active or inactive are those of the source. Rule as the data show it: active = growth inhibition above about 70%; inactive = the rest.

Test: NCI Yeast Anticancer Drug Screen. Data for the mlh1 rad18 strain (AID 175)
Details: S. cerevisiae mlh1 rad18 strain growth inhibition; at 50.0 µM; stronger effect = higher value
Outline: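 A repair-deficient yeast strain is exposed to test compound, and growth is scored relative to vehicle-treated controls.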

Row | Structure (SMILES) | growth inhibition
1 | C[N+]1(CCCl)CCc2cc([N+](=O)[O-])ccc2C1 (configuration not stated) | -9.8% (inactive)
2 | CC[As](=O)(O)c1ccc(I)cc1 | 5.95% (inactive)
3 | Cc1cc(Cl)ccc1NC(=O)/C(CC(=O)CC(c1ccccc1)c1c(O)c2ccccc2oc1=O)=N\O (configuration not stated) | -5.8% (inactive)
4 | CP(C)C.[Ag][I] | -2.4% (inactive)
5 | COC1CC(OC2C(C)OC(OC3C(C)OC(OC4C(C)OC(O[C@H]5CC[C@@]6(C)C(=CC[C@]7(O)[C@@H]6C[C@@H](OC(C)=O)[C@@]6(C)[C@]7(O)CC[C@@]6(O)C(C)=O)C5)CC4OC)CC3OC)CC2OC)OC(C)C1O (some centres not stated) | -47.1% (inactive)
6 | O=S(=O)(c1ccccc1)N1C2CCCC21 (configuration not stated) | -21.5% (inactive)
7 | CCNCCC1(CC)C(=O)NC(=O)NC1=O | -10.6% (inactive)
8 | Cc1cccc(C(=O)[O][Pb]([CH3])([CH3])[CH3])c1 | 36.2% (inactive)
9 | CC(=O)C(C(C)=O)C(=O)c1ccc([N+](=O)[O-])cc1.[Cr] | 23.2% (inactive)
10 | [N-]=[N+]=NC1C2CC3CC(C2)CC1C3 (configuration not stated) | -24.8% (inactive)
11 | C[N+]1(C)CCN(c2ccccc2)CC1 | -5.35% (inactive)
12 | OC(COc1cccc2ccccc12)CN(CCCl)CCCl (configuration not stated) | -30.1% (inactive)
13 | CCOC(=O)C(C(=O)OCC)c1ccccc1 | -0.15% (inactive) and 9.55% (inactive)
14 | CCCC[As](CCCC)SC1OC(COC(C)=O)C(OC(C)=O)C(OC(C)=O)C1OC(C)=O (configuration not stated) | 98.1% (active)
15 | CCCCOC1OCN(C2CCCCC2)CC1(C)C (configuration not stated) | 41.8% (inactive)
16 | c1ccc2c(c1)sc1sc3c([n+]12)CCCC3 | -20.2% (inactive)
17 | COC1OC2COc3ccccc3OC2C(N=C(N)N[N+](=O)[O-])C1OS (configuration not stated) | 11.3% (inactive)
18 | CC(C)OP(=O)(OC(C)C)C(C(F)(F)F)C(F)(F)F | -23.1% (inactive)
19 | NCCCP(c1ccccc1)c1ccccc1 | 10.6% (inactive)
20 | CC(NC1=NCCO1)c1cccs1 (configuration not stated) | -12.9% (inactive)
21 | CC1CN(C2CCCCC2)CO1 (configuration not stated) | -32.2% (inactive)
22 | CCOP(=O)(OCC)Oc1ccc([N+](=O)[O-])c(CC)c1 | -8.25% (inactive)
